# Measured values as given in PubChem BioAssay (NCI).
# The panel holds about 83,000 compounds, 20% with a hit somewhere; the sample as a whole holds those more often.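 A percent growth of 40 corresponds to 60% growth inhibition; 0 means no net growth; -100 means all cells died. Active threshold: below 10.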 Unmarked numbers belong to inactive results.
# Tested on: HCC-2998 colon
# Test: NCI-60 one-dose screen, 48 h (100 = growth as untreated, 0 = no growth, -100 = all killed)
# Settings: 10 µM
row,Compound,growth
1,S=c1sc2ccccc2n1CN1CCCCC1,116%
2,CSc1[nH]c(=O)ncc1F,96.8%
3,COc1ccc(-c2cc(-c3cc(-c4ccc(OC)cc4)nc(N)n3)nc(N)n2)cc1,112%
4,Cc1cc(N)c(S(=O)(=O)O)c(N)c1,86.3%
5,COc1ccccc1NC(=O)C1=C(C)NC(C)=C(C(=O)Nc2ccccc2OC)C1c1cccc([N+](=O)[O-])c1,76.9%
6,C=CCNc1nnc(C)s1,112%
7,COC(=O)C(C)Oc1ccc(OC#N)cc1 (stereo not given),105%
8,CCc1nn(Cc2ccccc2)c2nc(C)c(CCc3ccccc3)c(Cl)c12,101%
9,c1c(-c2cc(C3CC3)[nH]n2)n[nH]c1C1CC1,102%
10,O=C(CCNNC(=O)c1ccncc1)NCc1ccccc1,111%
11,CC(=O)Nc1cccc(Cl)c1C,107%
12,CC(=O)C1CCCCC1,103%
13,CCOC(=O)/C(C#N)=C/c1cccc(C)c1,102%
14,CC(C(=O)O)(C1CCCCC1)C1(O)CCCCC1 (stereo not given),96.3%
15,CN(C)c1ccc2oc(=O)c3ccccc3c2c1,88.5%
16,O=C(OCC(O)C1OC(c2ccccc2)OC(COC(=O)c2ccccc2)C1O)c1ccccc1 (stereo not given),103%
17,O=C(O)c1ccc(S(=O)(=O)O)cc1,105%
18,OC1CCCc2ccccc21 (stereo not given),119%
19,CCCCCCCCCCCCCC(=O)Oc1ccc[nH]c1=O,109%
20,COc1cc2c(cc1OC)[C@H](C(=O)O)[C@@H](c1ccc(OC(C)C)c(OC)c1)N(C)C2=O,108%
